About 14,000 (4.5%) of roughly 310,000 compounds showed an effect of 50% or more. Effects have a minus sign here. For the sample, strong results were picked, then their nearest neighbours and some compounds at random.
biological target: human ether-à-go-go-related gene (hERG) potassium channel (human, UniProt Q12809); assay: primary screen, population patch clamp on CHO cells stably expressing hERG; higher = less effect of the substance
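Further: peak tail current of the secondary pulse compared with the same well before compound.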

Sequence of human ether-à-go-go-related gene (hERG) potassium channel (Q12809 whole entry, looked up): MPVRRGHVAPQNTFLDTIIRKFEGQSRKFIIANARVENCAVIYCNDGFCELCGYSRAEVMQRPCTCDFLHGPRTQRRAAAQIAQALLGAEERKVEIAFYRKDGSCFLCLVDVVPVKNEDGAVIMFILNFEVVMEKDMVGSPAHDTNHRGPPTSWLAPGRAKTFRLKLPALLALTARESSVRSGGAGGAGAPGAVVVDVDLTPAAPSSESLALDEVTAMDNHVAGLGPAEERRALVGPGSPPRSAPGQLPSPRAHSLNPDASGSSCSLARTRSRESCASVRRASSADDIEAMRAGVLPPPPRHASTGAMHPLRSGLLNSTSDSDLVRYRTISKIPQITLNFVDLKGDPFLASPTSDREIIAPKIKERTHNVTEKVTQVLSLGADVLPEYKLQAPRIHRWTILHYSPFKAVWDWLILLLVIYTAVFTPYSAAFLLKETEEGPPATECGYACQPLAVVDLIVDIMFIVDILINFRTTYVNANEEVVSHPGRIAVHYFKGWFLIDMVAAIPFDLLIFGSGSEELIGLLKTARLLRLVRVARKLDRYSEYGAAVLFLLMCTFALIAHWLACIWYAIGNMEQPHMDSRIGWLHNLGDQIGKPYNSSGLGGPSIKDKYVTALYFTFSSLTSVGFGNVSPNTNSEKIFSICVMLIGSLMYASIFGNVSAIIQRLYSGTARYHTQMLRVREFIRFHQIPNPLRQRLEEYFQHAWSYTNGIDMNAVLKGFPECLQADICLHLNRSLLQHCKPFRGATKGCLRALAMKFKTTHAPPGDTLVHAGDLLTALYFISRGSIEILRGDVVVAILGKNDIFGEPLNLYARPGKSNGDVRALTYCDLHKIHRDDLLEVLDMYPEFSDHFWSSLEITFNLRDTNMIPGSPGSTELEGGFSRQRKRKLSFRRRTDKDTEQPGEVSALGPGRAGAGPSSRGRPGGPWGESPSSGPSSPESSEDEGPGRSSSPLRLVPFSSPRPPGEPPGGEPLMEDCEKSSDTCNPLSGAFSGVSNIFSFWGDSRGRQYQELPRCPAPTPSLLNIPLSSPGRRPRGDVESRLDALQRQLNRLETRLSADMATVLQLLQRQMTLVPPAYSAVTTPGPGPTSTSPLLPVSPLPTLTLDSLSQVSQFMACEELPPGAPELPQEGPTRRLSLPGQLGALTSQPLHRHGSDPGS

SMILES | hERG current change (%, negative = inhibition) at 10uM
Cc1cccn2c(=O)c3cc(C(=O)NC4CCCC4)sc3nc12 | -22.8%
CC(C)(C)C(=O)N1CCN(c2ccnc3cc(Cl)ccc23)CC1 | -73.9%
COc1cccc(-c2nnc(SCc3nc4ccccc4s3)n2C)c1 | -29%
CN(C)c1ccc(/C=N/NC(=O)c2sccc2-n2cccc2)cc1 | 12.2%
CCOC(=O)c1cc(-c2ccc([N+](=O)[O-])cc2)nc2c1c(=O)[nH]c(=O)n2Cc1ccccc1 | 11.9%
O=C(c1cc(COc2ccc(F)c(F)c2)on1)N1CCOCC1 | 5.02%
O=C(c1ccccc1)N1CCN(c2ncnc3c2cnn3-c2ccccc2)CC1 | -18%
CCOC(=O)/C(=C/c1c(C)n(C)c2ccc([N+](=O)[O-])cc12)C(C)=O | -19.6%
COc1ccc(-c2csc(-c3cccs3)n2)c(OC)c1 | 15.8%
Cc1cc(C)nc(NC(=O)Cc2ccc([N+](=O)[O-])cc2)c1 | -67.9%
COc1ccc(CCN(C)C(=O)C2CCCN(Cc3ccc(OC)c(OC)c3)C2)cc1OC (stereo not shown) | 9.21%
CCC(=O)c1ccc(OCC(=O)OCC(=O)c2c(N)n(C)c(=O)n(C)c2=O)cc1 | 5.93%
CC(OC(=O)c1ccc2c(c1)C(=O)N(Cc1ccncc1)C2=O)C(=O)Nc1cccc(Cl)c1Cl (stereo not shown) | -11.1%
CCN(CC)CCNC(=O)CCn1nc(-c2ccc(Cl)cc2)ccc1=O | -34.4%
N=c1c2c3c(sc2ncn1Cc1ccccc1)CCCC3 | -49.7%
O=C(/C=C/c1ccccc1Cl)c1ccccc(=O)c1O | -1.72%
COc1ccc(NC(=O)COC(=O)[C@@H]2CCCN2S(=O)(=O)c2ccccc2F)c(OC)c1 | -18.2%
Cc1cccc(NC(=O)CN2CCN(C(=O)c3oc4c(Cl)cccc4c3C)CC2)c1C | -43.6%
Cc1ccc2c(c1)C(=C(C#N)C#N)C(=O)N2CCN1CCOCC1 | -38.6%
O=C1OC/C(=C(/O)c2ccc(Cl)cc2)C1=O | 17%
COc1cccc(C2c3[nH]c4ccccc4c3C[C@H]3C(=O)N(CCCCCO)CC(=O)N23)c1 (stereo partly shown) | -64.9%
COc1cc2c(cc1OC)-c1nnc(-c3ccco3)n1C1(CCCC1)C2 | -8.01%
COc1ccc(NC(=O)c2cc([N+](=O)[O-])ccc2N2CCCCC2)cc1 | 4.86%
NC(=O)C1CCN(Cc2nc3cc(Cl)ccc3c(=O)[nH]2)CC1 | 5.22%
CC(=O)NC1=NN(C(C)=O)C(C)(c2ccco2)S1 (stereo not shown) | 14.6%

SMILES | hERG current change (%, negative = inhibition) at 10uM
C=CCn1c(SCc2ccc(C#N)cc2)nnc1-c1cccc(OC)c1 | -67.4%
C=CCn1c(COc2ccc(OC)cc2)nnc1SC(C)C(=O)NC1CC1 (stereo not shown) | -11.6%
CC(=O)Nc1nnc(CCS(=O)(=O)c2ccc(C)c(C)c2)s1 | 8.73%
O=C(c1ccncc1)N1CCN(C(=O)c2ccncc2)CC1 | 12%
CCCCC1=CC2=CC(=O)C(C)(OC(=O)CC)C(=O)C2=CN1C1CCCCC1 (stereo not shown) | -38%
C/C(=N/NC(=O)CN1CCN(S(=O)(=O)c2ccc(C)cc2)CC1)c1cccc(O)c1 | -15%
C/C(CCc1ccc2c(c1)OCO2)=N\NC(=O)c1ccccc1 | 9.96%
CC1(OC(=O)CCc2ccccc2)C(=O)C=C2C=C(c3ccc(C#N)cc3)N(CCc3c[nH]c4ccccc34)C=C2C1=O (stereo not shown) | -7.98%
OCCc1ccc(O)c(-n2nc3ccccc3n2)c1 | -17.1%
COc1ccc(OC)c(CN2CCN(C(=O)c3ccco3)CC2)c1.O=C(O)C(=O)O | 0.201%
COc1cc2c(cc1OC)[C@@]13CCN4CC5=CCO[C@H]6CC(=O)N2[C@H]1[C@H]6[C@H]5C[C@H]43 | -8.03%
COc1ccc(OC)c(CNC(=O)C2CCN(S(=O)(=O)N3CCC(C)CC3)CC2)c1 | -31.8%
Br.Cn1c(=N)n(CC(=O)c2ccc(Cl)c(Cl)c2)c2ccccc21 | -64.1%
S=C(NCC1CCCO1)Nc1ccccc1 (stereo not shown) | 25.5%
COCCn1c(=O)[nH]c2cc(C(=O)NCCN3CCN(c4cccc(Cl)c4)CC3)ccc2c1=O | 12.8%
CC(=O)NC(C)c1nc2ccccc2n1C(C)C (stereo not shown) | -10.2%
O=C1CSC(c2ccc([N+](=O)[O-])cc2)N1Cc1ccccc1 (stereo not shown) | -48.8%
CC(=O)c1cccc(NC(=O)COc2cc3oc(=O)c(CC(C)O)c(C)c3cc2Cl)c1 (stereo not shown) | -57.7%
O=C(COC(=O)c1cccc(S(=O)(=O)NCc2ccccc2)c1)Nc1ccccc1OC(F)F | 11.5%
CC(C(=O)NCc1ccc(Cl)cc1)n1cccc1C(=O)c1ccccc1 (stereo not shown) | -21.4%
Cc1ccc(C(c2sc3nc(C)nn3c2O)N2CCN(C(=O)c3ccco3)CC2)cc1 (stereo not shown) | -31.4%
O=C(NCCCn1ccnc1)c1cc(-c2ccccc2)on1 | -16.3%
CC1Cc2ccccc2N1S(=O)(=O)c1cccc(C(=O)Nc2cccnc2)c1 (stereo not shown) | -60.2%
O=C(NCCc1ccccc1)/C(=C\c1ccc([N+](=O)[O-])cc1)NC(=O)c1ccccc1 | -14.6%
CCOc1ccc(-c2cc(C(=O)N/N=C/c3ccc(O)cc3)c3ccccc3n2)cc1 | 4.93%

SMILES | hERG current change (%, negative = inhibition) at 10uM
CN(c1ccccc1)S(=O)(=O)c1ccc(Cl)nc1 | 10.8%
Nc1nc(SCc2nc3scc(-c4cccs4)c3c(=O)[nH]2)n[nH]1 | 18.9%
CCn1c(SCc2nc3ccccc3[nH]2)nnc1-c1ccc(OC)cc1 | -1.72%
Cl.O=C(O)C1CCN(Cc2ccccn2)CC1 | 16.2%
CC(C)(C)SCCNC(=O)CN1C(=O)c2ccccc2S1(=O)=O | -5.6%
CCOc1ncccc1C(=O)OCc1csc(CC(=O)Nc2ccccc2C)n1 | 0.199%
O=C(O)c1ccc(NC(=O)c2ccccc2NC(=O)c2cccc(F)c2)cc1 | 20.2%
CCCNC(=O)c1cccc(S(=O)(=O)N2CC3(C)CC2CC(C)(C)C3)c1 (stereo not shown) | -57.6%
CCN1CCN(CC(=O)N2CCCC(C(=O)c3ccc(Oc4ccccc4)cc3)C2)CC1 (stereo not shown) | -52.7%
CCc1cccc(NC(=S)N(CCOC)C(C)c2ccco2)c1 (stereo not shown) | -2.48%
O=C(Nc1nnc(-c2ccco2)o1)c1ccc(Cl)s1 | 8.23%
CCn1c(SCC(=O)Nc2ccc(C)cc2)nc2nc3c(cc2c1=O)COC(C)(C)C3 | -81.8%
Cc1cccc(NC(=O)CSCC(=O)Nc2cc(Cl)ccc2N2CCOCC2)c1 | -31%
CCOC(=O)N1CCN(C(=O)c2cc3c(-c4cccc(OC)c4)nn(C)c3s2)CC1 | -35.6%
CN1Cc2c(N3CCOCC3)nc3sc(C#N)c(N)c3c2CC1(C)C | -8.57%
O=C(CN1CCN(Cc2ccccc2)CC1)c1ccccc1 | 1.35%
c1ccc(Cn2c(SCc3nc4ccccc4s3)nnc2-c2ccco2)cc1 | -34.1%
Cc1occc1C(=O)N1CCN(Cc2ccccc2)CC1 | -1.16%
COc1ccc(-n2cc(CN3CCC(OC)CC3)c(-c3cccc(F)c3)n2)cc1 | -13.5%
O=C(O)c1ccc(Oc2ccc(C(F)(F)F)cn2)cc1 | 17.5%
CC1CCN(CCCCOc2ccccc2-c2ccccc2)CC1.O=C(O)C(=O)O | -72.6%
O=C(CCN1C(=O)/C(=C/C=C/c2ccccc2)SC1=S)Nc1nc2ccccc2s1 | 18.3%
CC(C)(C)P(=O)(c1ccncc1)N1CCCC1 (stereo not shown) | 2.14%
COc1ccc(C)c2sc(N(CCCN(C)C)C(=O)CS(=O)(=O)c3ccc(F)cc3)nc12.Cl | -60.3%
CCOC(=O)c1c(N2CCN(c3ccccc3)CC2)cc(C)nc1C.O=C([O-])C(=O)[O-] | -72%

SMILES | hERG current change (%, negative = inhibition) at 10uM
Cc1ccc(N(CC(=O)N2CCCCCC2)S(=O)(=O)c2ccccc2)cc1 | -25.3%
CCc1c(O)nc(SCC(=O)Nc2nc3ccccc3s2)n(-c2ccc(C)cc2)c1=O | -17.8%
O=C(O)C(=O)O.O=C(c1ccccc1)c1ccc(OCC(O)CNCc2ccc(Cl)cc2)cc1 (stereo not shown) | -66.6%
CN(C)CCN(C(=O)c1ccc(Br)s1)c1nc2cc3c(cc2s1)OCCO3.Cl | -4.91%
CCCCN(C)CCCNC(=O)CCn1nc(-c2ccccc2)ccc1=O | -52.9%
Clc1ccc(C(c2ccc(Cl)cc2)n2cc[n+](CC(OCc3ccc(Cl)cc3Cl)c3ccc(Cl)cc3Cl)c2)cc1.[Cl-] (stereo not shown) | -62.8%
N=c1c2c3c(sc2ncn1CCCN1CCOCC1)CCCCC3 | -51.2%
O=C(O)CCC(NC(=O)c1cncc(O)c1)C(=O)O (stereo not shown) | -4.94%
CCN(CC(=O)NCc1ccc(Cl)cc1)C(=O)CSc1ccccc1F | -19.3%
COc1ccc(NC(=O)CSc2nnc(CNC(=O)c3ccco3)o2)cc1 | 11.8%
CCn1c2ccc(F)cc2c2nnc(NN)nc21 | -9.93%
COc1ccc(NC(=O)c2cn(CCC#N)nc2-c2cc3ccccc3o2)cc1 | -0.308%
CCCc1ccc2oc(C(=O)N(C)CCn3ccnc3C)c(C)c2c1 | -61.4%
COCCC(=O)N1CCC(Oc2ccc(C(=O)N(C)C(C)c3ccon3)cc2)CC1 (stereo not shown) | 13.1%
CCOCCNC(=O)c1ccccc1C(=O)NCCOCC | -11.1%
Cc1oc(CC(C)C)cc1C(=O)NCCCC(=O)O | 13.6%
O=c1cc(O)c(-c2cccc(C(F)(F)F)c2)c(Cl)[nH]1 | 22.5%
CN(CC(=O)Nc1ccc(S(=O)(=O)N2CCCC2)cc1)Cc1ccc(Cl)c(Cl)c1 | 0.187%
O=C1CC2(CCN(C(=O)c3cccc([N+](=O)[O-])c3)CC2)Oc2ccccc21 | -75.7%
O=C(NCc1ccc(Cl)cc1)c1cccc2c1C(=O)N(CC1CCCO1)C2 (stereo not shown) | -70.8%
CCOCCCNCc1cc(Br)ccc1OCc1ccccc1 | -68.1%
CCOC(=O)C1(CCC(C)C)CC(CSc2nc3ccccc3[nH]2)OC1=O (stereo not shown) | -25.2%
CCC(C)NS(=O)(=O)c1ccc(OCC(=O)Nc2ccc(F)cc2F)cc1 (stereo not shown) | -2.06%
Cc1cc(OCC(O)CN2CCc3ccccc3C2)cc(C(C)C)c1.Cl (stereo not shown) | -56.2%
Cn1c(Cc2ccccc2)nnc1SCC(=O)N1CCN(c2ccccc2)CC1 | -14.5%
